About 83,000 compounds went through this panel and 20% of them were active in at least one assay; those are over-represented in the sample as a whole.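 Each cell line was grown in a 96-well plate and treated with one concentration of compound for 48 hours. Values below 10 were considered active.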 Values without a mark were called inactive. The source made the active and inactive calls.
Test system: SK-MEL-5 melanoma
Experiment: NCI-60 one-dose screen, 48 h (100 = growth as untreated, 0 = no growth, -100 = all killed)
Conditions: 10 µM unless noted
Procedure: Growth inhibition of the SK-MEL-5 human tumor cell line is measured as a screen for anti-cancer activity. Cells are grown in 96 well plates and exposed to the test compound for 48 hours. Compounds are tested at a single concentration, which is 10^-5 M for most compounds. The reported endpoint is percent growth (GI% or GIPRCNT), where numbers from 0 - 100% represent growth inhibition, and numbers from -100% - 0 represent cell death. For example, a value of 40 represents 60% growth inhibition. A value of 0 means no net growth occurred over the course of the experiment. A value of -40 indicates 40% of cells at the beginning of the experiment died by the end of the experiment. A value of -100 means all cells are dead at the end of the experiment.
NCI-60 Human Tumor Cell Lines Screen was performed using the standard one-dose NCI protocol, which is described in more detail at https://dtp.cancer.gov/discovery_development/nci-60/default.htm.
Compounds with GIPRCNT values below 10 were considered active. Activity score was based on GIPRCNT using the following formula: […]
Score is 0 for GIPRCNT values of 100 or above, 50 for GIPRCNT values of 0, and 100 for GIPRCNT values of -100.

SMILES	growth
O=C1CC[C@H](c2ccc(O)c3c2C(=O)[C@@H]2O[C@@H]2C3=O)c2cccc(O)c21	92.6%
Cc1nn(-c2ccc(F)cc2)c2ncnc(Oc3ccc(NC(=O)Nc4ccc(Cl)c(C(F)(F)F)c4)cc3)c12	99.1%
O=C1/C(=C/c2ccc(Cl)cc2)SC(=S)N1CCc1ccc(O)cc1	97.1%
Nc1ccc(-c2cc3c(Nc4ccc(Oc5cccc(C(F)(F)F)c5)c(Cl)c4)ncnc3s2)cc1	70.9%
Cc1cc(C)c2nc3nc(C)cc(C)c3c(N)c2c1	26.8%
COc1cc2nnc3c4cccnc4[nH]c3c2cc1OC	93.5%
COc1cc(/C=C/C(=O)Nc2cccnc2Nc2ccc(F)cc2)cc(OC)c1OC	95.8%
CCOC(=O)n1cc(-c2nonc2-c2cn(C)c3ncccc23)c2ccccc21	77.3%
O=c1c2c3c(sc2nc(N/N=C/c2cn(-c4ccccc4)nc2-c2ccc(Cl)cc2)n1Cc1ccccc1)CCCC3	104%
COc1ccc(-c2nc3ccc(-c4nc5ccc(N6CCN(c7ccc(F)cc7)CC6)cc5[nH]4)cc3[nH]2)cc1OC	65.6%
CN(C)C(=S)N=Nc1c(O)[nH]c2ccccc12	4.77% (active)
COC(=O)c1ccc(NC(=O)c2ccc(-c3cccc([N+](=O)[O-])c3)o2)cc1	97.8%
NC(N)=N/N=C(/c1ccccc1)c1ccc(F)cc1	-18.7% (active)
O=C1NC(=S)N[C@H]1CC(=O)n1cnc2ccccc21	99.1%
COc1cc2nc(N3CCCC3)nc(NCC3CCCCC3)c2cc1OC	-97.7% (active)
COc1ccc(-n2nc(C)c3c(Nc4ccc(NC(=O)Nc5cccc(C(F)(F)F)c5)cc4)ncnc32)cc1	-66.5% (active)
Cn1cc(C(=O)c2nc(-c3c[nH]c4ccc(F)cc34)no2)c2cc(F)ccc21	92.8%
COc1cccc(-c2nc3sccn3c2-c2ccnc(NCCCNS(=O)(=O)c3c(Cl)cccc3Cl)c2)c1	22.8%
Cc1ccc2c(C(C[N+](=O)[O-])c3ccco3)c(-c3ccccc3)[nH]c2c1 (stereo not given)	35.6%
O=C(N(c1ccccc1)c1ccccc1)n1ccc2nc(Cl)nc(Cl)c21	64.9%

SMILES	growth
Cc1ccc2c(C(C[N+](=O)[O-])c3ccccc3)c(-c3ccccc3)[nH]c2c1 (stereo not given)	32.8% [9.5 µM]
CSc1nc(NCc2ccccc2)c(C#N)c(-c2cccc([N+](=O)[O-])c2)n1	100%
CC(C)CSc1nc(N)nc2c1ncn2C1OC(CO)C(O)C1O (stereo not given)	96.5%
C=CCSSC1N=CNc2nc[nH]c21 (stereo not given)	60.7%
Cc1ccc(/C=C2\SC(=S)N(CC(=O)NCCCN3CCOCC3)C2=O)cc1	97.1%
COc1cc(C2CC(=O)c3ccccc3N2)cc(OC)c1OC (stereo not given)	99.5%
O=[N+]([O-])c1cnc(N2CCN(CC3CC3)CC2)nc1N1CCN(CC2CC2)CC1	99.5%
Cn1c(=O)[nH]c(=O)c2nc(CCC(=O)NCCC(=O)O)c(=O)[nH]c21	103%
N#C/C(=C\c1ccc(-c2ccc(Cl)c(Cl)c2)o1)c1nc(-c2ccco2)cs1	70.5%
COc1cc(C(=O)/C=C/c2cccnc2Nc2ccc(Cl)cc2)cc(OC)c1OC	-86.8% (active)
NS(=O)(=O)c1ccc(CN=C2NC(=O)S/C2=C\c2ccc(Br)cc2)cc1	99.2%
Cc1cc(Nc2ccc(C)c(Cl)c2)n2nc(C(F)(F)F)nc2n1	75.4%
Cn1c(NCCc2ccc(O)c(O)c2)nc2c1c(=O)n(Cc1ccc(Cl)c(Cl)c1)c(=O)n2C	65.4%
O=C(/C=C/c1ccc(C(F)(F)F)cc1)Nc1ccc(C=C2c3ccccc3C(=O)c3ccccc32)cc1	44.7%
CC(=O)OCCC/C(=C/c1cc2ccccc2c2ccccc12)[N+](=O)[O-]	-100% (active)
O=C1c2ccccc2C(=O)c2c1ccc1[nH]c(-c3cccs3)nc21	85%
O=C(CN(C(=O)Cn1c(=O)n2nnnc2c2ccccc21)c1ccccc1C(F)(F)F)Nc1ccc(C(F)(F)F)cc1	102%
Cn1cc(C(=O)c2nc(-c3c[nH]c4ccc(Br)cc34)no2)c2cc(F)ccc21	83.8%
COc1ccc(S(=O)(=O)N2CCCCCC2)cc1NC(=O)c1[nH]c(C)c2c1CCCCC2=O	-43.8% (active)
COc1ccc(-n2nc(C)c3c(Nc4ccc(NC(=O)Nc5ccc(Cl)c(C(F)(F)F)c5)cc4)ncnc32)cc1	-44.7% (active)

Reference: PubChem BioAssay (NCI)
